An excerpt weighted towards active compounds, which were near 3.9% of everything screened.
CCHFV vOTU inh: CCHFV vOTU protease inhibition; 0.55% of 370,000 active; inhibition, % at 11.5 µM; Pep-AMC fluorescence; AID 651958; in the data active = inhibition above about 30%
3CLpro inhibitor: SARS-CoV 3CLpro protease inhibition | recombinant SARS-CoV 3CLpro, quenched FRET peptide cleavage | 0.14% of 290,000 active | inhibition, % at 6 µM | AID 1706 | P0C6X7; in the data active = inhibition above about 12%
BoNT F protease: blocks Botulinum neurotoxin F light chain protease. Multiplex microsphere protease cleavage assay, flow cytometry. inhibition, % at 10 µM. 0.22% of 360,000 active. AID 588497; in the data active = inhibition above about 35%, passing the limit was not always enough; inconclusive = no clear call, values can overlap the other calls
BoNT A protease: blocks Botulinum neurotoxin A light chain protease | multiplex microsphere protease substrate cleavage, flow cytometry | inhibition, % at 10 µM | 0.17% of 360,000 active | AID 588499
Anthrax LF prot: anthrax lethal factor protease inhibition; inhibition, % at 10 µM; 0.12% of 360,000 active; multiplex microsphere protease cleavage assay, LF; P15917
Target sequence (P15917 whole entry, looked up): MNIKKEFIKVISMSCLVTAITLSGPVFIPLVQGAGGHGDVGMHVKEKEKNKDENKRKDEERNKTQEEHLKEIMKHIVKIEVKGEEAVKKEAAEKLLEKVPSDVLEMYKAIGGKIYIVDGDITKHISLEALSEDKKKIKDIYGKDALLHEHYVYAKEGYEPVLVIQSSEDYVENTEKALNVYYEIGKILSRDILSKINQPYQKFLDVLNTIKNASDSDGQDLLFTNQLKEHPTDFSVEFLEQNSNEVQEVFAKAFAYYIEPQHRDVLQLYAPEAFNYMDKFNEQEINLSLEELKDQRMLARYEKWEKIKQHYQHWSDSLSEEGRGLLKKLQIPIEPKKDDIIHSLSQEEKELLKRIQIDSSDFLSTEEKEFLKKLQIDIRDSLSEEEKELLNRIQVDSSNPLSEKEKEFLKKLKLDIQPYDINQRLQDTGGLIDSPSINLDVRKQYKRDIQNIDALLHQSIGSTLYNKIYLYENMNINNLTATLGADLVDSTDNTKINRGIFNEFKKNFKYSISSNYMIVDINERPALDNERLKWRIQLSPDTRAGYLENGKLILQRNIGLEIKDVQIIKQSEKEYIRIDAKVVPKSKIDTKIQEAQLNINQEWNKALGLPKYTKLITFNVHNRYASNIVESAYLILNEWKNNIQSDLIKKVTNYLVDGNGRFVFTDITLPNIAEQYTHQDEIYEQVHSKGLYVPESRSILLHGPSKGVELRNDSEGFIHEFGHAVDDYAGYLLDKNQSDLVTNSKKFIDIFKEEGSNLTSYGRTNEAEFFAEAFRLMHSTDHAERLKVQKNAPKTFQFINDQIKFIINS
Autofluor counter: counter-screen for toxin protease inhibitors: compound fluorescence | AID 624483 | fluorescence intensity (no concentration beside the values) | compound autofluorescence counterscreen, microsphere flow cytometry; active compounds read high | 3.1% of 360,000 active; in the data active = fluorescence intensity above about 16000; inconclusive = no clear call, values can overlap the other calls
Each line names hits and unclear results; the compound was inactive in the other large screens. Rule as the data show it, unless noted: active = inhibition above about 30%; inconclusive = no clear call, values can overlap the other calls; inactive = below that.

CCCc1cc(Nc2c(C)n(C)n(-c3ccccc3)c2=O)n2c(nc3ccccc32)c1C#N	Autofluor counter 22932
COc1ccc(Cn2c(CCC(=O)Nc3ccc(CC#N)cc3)nc3cccnc32)cc1	Autofluor counter 22433
CCOC(=O)CNC(=O)CSc1nnc(-c2ccc(C(C)(C)C)cc2)n1-c1ccc(Cl)cc1	none (no result: 3CLpro inhibitor, BoNT F protease, BoNT A protease, Anthrax LF prot, Autofluor counter)
COC(=O)c1cc(NC(=O)CN(c2ccccc2OC)S(=O)(=O)c2ccccc2)ccc1Cl	3CLpro inhibitor 13
O=C(CC(c1ccco1)S(=O)(=O)c1ccccc1)c1ccc(F)cc1 (stereo not given)	Autofluor counter 22035
CCN1C(=O)[C@H]2[C@@H](c3ccc(-c4ccc5c(c4)OCO5)cc3)N3CCC[C@@]3(C(=O)OC)[C@H]2C1=O	none (no result: 3CLpro inhibitor)
O=C1CCCC2=C1C1(CCCCC1)N=C(Nc1nc3ccccc3s1)N2	Autofluor counter 16571
Cc1ccccc1OCCSc1nnc(-c2ccncc2)n1C	Autofluor counter 19279
CCOc1ccc(C(=S)N2CCOCC2)cc1OCC	Autofluor counter 23260
Cc1ccc(NC(=O)OC2CCC23CCCCC3)cc1 (stereo not given)	none (no result: 3CLpro inhibitor, BoNT F protease, BoNT A protease, Anthrax LF prot, Autofluor counter)
O=c1c(-c2nnc(SCc3ccc(Cl)cc3Cl)o2)cccn1Cc1ccccc1	BoNT A protease inconclusive, Autofluor counter 22041
O=C(c1cc(Cl)cc(Cl)c1)N1CC[C@H]2[C@H](CCCN2Cc2ccc(F)cc2)C1	none (no result: 3CLpro inhibitor, BoNT F protease, BoNT A protease, Anthrax LF prot, Autofluor counter)
CC(=O)N1CCc2[nH]c3ccc(C)cc3c2C1	BoNT F protease inconclusive
CC1(C)NC(=O)N(CCCOc2ccc3c(c2)CCC3)C1=O	none
O=C(CSc1nnc(-c2cnccn2)n1Cc1ccco1)c1ccc2ccccc2c1	BoNT A protease inconclusive, Autofluor counter 21448
COc1ccc(C(=O)CC(=O)c2ccc(OC)cc2)cc1	BoNT F protease inconclusive
COc1ccc(-c2cc(C(=O)O)c(C)o2)cc1OC	Autofluor counter 20243
O=C(Cn1nc(-c2cccc(Cl)c2)ccc1=O)Nc1ccc(C(=O)NC2CC2)cc1	none
O=C(Nc1ccc(N2CCN(C(=O)c3ccccc3)CC2)cc1)c1cccs1	none
COc1ccc(S(=O)(=O)CCC(=O)NCCc2ccc(C)cc2)cc1	Autofluor counter 16185
NNC(=O)CN1C(c2ccc(Cl)cc2)=Nc2ccc(Br)cc2C1c1ccccc1 (stereo not given)	none
CCOc1ccc(NC(=O)Cn2cc(C(=O)c3ccco3)c3ccccc32)cc1	Autofluor counter 16382
C[C@H](CO)N1C[C@H](C)[C@@H](CN(C)Cc2ccccc2)Oc2ccc(NC(=O)CCCCCC(=O)Nc3ccccc3N)cc2C1=O	none (no result: 3CLpro inhibitor)
COCCCNC(=O)CCc1nc2cccnc2n1Cc1ccccc1	Autofluor counter 23819
CCOC(=O)N1CCN(C(=O)CN(Cc2ccc(Cl)cc2)S(=O)(=O)c2ccccc2)CC1	Autofluor counter 24155
CC(C)C(=O)Nc1cccc(C(=O)Nc2cc([N+](=O)[O-])ccc2F)c1	none
O=C(NC1CCCC1)C1c2ccccc2C(=O)N1C1CCCCC1 (stereo not given)	Autofluor counter 19915
CCCn1c(SCC(=O)Nc2ccccc2N2CCOCC2)nc2c1c(=O)n(C)c(=O)n2C	BoNT F protease inconclusive
CN(c1cccc(NC(=O)Nc2cccc(Cl)c2)c1)S(C)(=O)=O	none
Cc1cnc(NC(=O)CSc2nnc3ncccn23)s1	none
CC(C)OC(=O)c1cc(C(=O)c2cc(F)ccc2O)coc1=N	Autofluor counter 16808
CC(=O)c1ccc(NC(=O)C2CC(c3ccc(F)cc3)=NO2)cc1 (stereo not given)	Autofluor counter 23509
CC[C@]12c3[nH]c4cc(CCC(=O)N(C)C)ccc4c3CCN1C(=O)[C@@H](CC(=O)NCc1cccc(C(F)(F)F)c1)C[C@@H]2C(=O)N1CCN(C(=O)C2CC2)CC1	none (no result: 3CLpro inhibitor)
CSCC[C@H](NC(=O)OC(C)(C)C)c1nnc(SCC=C(C)C)o1	Autofluor counter 25549
COc1ccc(OC)c(N/C(C)=C/C(=O)c2ccc(C)o2)c1	BoNT A protease inconclusive, Autofluor counter 20443
CC(C)=CC(=O)NCCc1ccccc1	none
O=C1C2C3C=CC(C3=C(c3ccccc3)c3ccccc3)C2C(=O)N1CCO (stereo not given)	Autofluor counter 16812
O=C(O)c1[nH]c2ccccc2c1C(c1ccccc1)c1c(C(=O)O)[nH]c2ccccc12	BoNT F protease inconclusive
COc1ccccc1N(CC(=O)Nc1ccc(S(=O)(=O)N2CCCCC2)cc1)S(C)(=O)=O	BoNT A protease inconclusive, Autofluor counter 22900
Clc1nc(-c2ccccc2)cc(-c2ccc(Br)cc2)n1	Autofluor counter 23930 (no result: CCHFV vOTU inh)
O=c1onc(-c2ccccc2)n1Cc1ccc([N+](=O)[O-])cc1	none (no result: 3CLpro inhibitor)
COc1ccc(CN(CC2CCCO2)S(=O)(=O)c2ccc(C(=O)O)cc2)cc1OC (stereo not given)	Autofluor counter 23567
NC(=O)c1ccc(NC(=O)CSc2nnc(-c3ccc4c(c3)OCO4)o2)cc1	none (no result: 3CLpro inhibitor)
COc1cccc(NC(=O)COC(=O)CCCc2c[nH]c3ccccc23)c1	Autofluor counter 22839
Cc1ccc(NC(=O)NC2C(NC(=O)Nc3ccc(C)cc3)N(C)C(=O)N2C)cc1 (stereo not given)	BoNT A protease inconclusive, Autofluor counter 18428
COC(=O)[C@]12C[C@H](CC(=O)NCc3ccccc3)C(=O)N(Cc3cccc4ccccc34)C1=C[C@H](C1CCCC1)O[C@@H]2C	none (no result: 3CLpro inhibitor, BoNT F protease, BoNT A protease, Anthrax LF prot, Autofluor counter)
Cc1sc2nc(SCc3ccccc3)n(Cc3ccco3)c(=O)c2c1C	none
COC(=O)C1CN(Cc2cn(Cc3ccc(OC)cc3)nn2)CCS(=O)(=O)N1Cc1ccc(F)cc1 (stereo not given)	none (no result: 3CLpro inhibitor, BoNT F protease, BoNT A protease, Anthrax LF prot, Autofluor counter)
O=C(OCC(=O)N1CCN(C(=O)c2ccco2)CC1)c1cc(-c2ccccc2)nc2ccccc12	Autofluor counter inconclusive
COc1ccc(C(=O)NCC23C=CC(O2)C2C(=O)N(Cc4ccccc4)C(=O)C23)cc1 (stereo not given)	BoNT A protease inconclusive, Autofluor counter 19591
FC(F)(F)c1ccccc1Cc1c(C2CCCCC2)nc2ccc(Br)cn12	none (no result: 3CLpro inhibitor)
Cc1cccc(C)c1NC(=O)CSc1nc2ccccc2c(=O)[nH]1	BoNT A protease inconclusive, Autofluor counter 22821
O=C(CNCc1ccccc1Cl)Nc1ccc2c(c1)OCCO2	none
CCc1nnc2sc(-c3cc(-c4ccccc4)nc4ccccc34)nn12	Autofluor counter 19922
CCOC(=O)C1(C)CCN1C(=O)c1cccnc1Oc1ccccc1 (stereo not given)	none (no result: 3CLpro inhibitor)
CN(C)C(=O)CSc1nnc([C@@H](N)Cc2ccccc2)o1	Autofluor counter 22809
O=C(NCCCN1CCOCC1)c1ccc(CS(=O)(=O)c2cccc(C(F)(F)F)c2)o1	Autofluor counter 22992
O=C(c1ccc2[nH]c(=O)c(=O)[nH]c2c1)N1CCc2ccccc21	none
COc1ccc(S(=O)(=O)N2CCOCC2)cc1NC(=O)/C=C/c1ccc(F)cc1	none (no result: 3CLpro inhibitor)
O=C1Cc2ccccc2C(=O)N1c1ccccc1	none
CCN1CCN(c2ccc(NC(=O)c3ccc4c(c3)OCO4)cc2)CC1	Autofluor counter 16331
O=C(NC1CCCC1)C1CC(c2ccc(F)cc2)=NO1 (stereo not given)	Autofluor counter 23071
COc1ccc(-c2n[nH]c(C)c2-c2cnn(-c3ccccc3)c2)c(O)c1	BoNT A protease inconclusive, Autofluor counter 19850
Nc1cc2nsnc2cc1Br	CCHFV vOTU inh 97
